Sampled rows, rich in hits. Any-hit rate of the full collection: about 3.2%.
TROY NFkB inh: TROY signaling inhibition. 0.98% of 360,000 active. Q293 LMP1-TROYcd NF-kB luciferase reporter, 4 h. inhibition, % at 10 µM;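 active means compounds whose plate-normalised and pattern-corrected inhibition of the luciferase reporter signal at the single screening dose is 50% or more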
EWS-Fli inh: blocks EWS/Fli oncoprotein-driven transcription. A673 NR0B1-luciferase reporter, viability-normalised. inhibition, % at 12.6 µM. 0.67% of 350,000 active;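 active means mean inhibition of at least 50% after viability correction, with every replicate also passing that limit; inconclusive means mean reaches 50% but only one of two replicates passes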;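 further: firefly luciferase signal divided by Alamar Blue viability fluorescence both relative to DMSO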
PAX8 inh HTS: inhibitors of PAX8 transcriptional activity in RMG-I cells. RMG-I TPO-luciferase reporter, SteadyGlo, 24 h. inhibition, % at 12.6 µM. 1.2% of 360,000 active. AID 652154;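 active means mean replicate inhibition at least 60% with every replicate also reaching 60%; inconclusive means only one of the two criteria is met; inactive means mean below 60% and not all replicates reaching 60%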;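 further: luciferase light reporting Pax8 driven TPO promoter activity; plate controls were median of neutral control wells for no effect and mitoxantrone controls for full effect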
TWEAK-Fn14 inh: blocks TWEAK-Fn14 interaction in a reporter cell assay; TWEAK-stimulated Fn14 reporter cells, luciferase luminescence, 8 h; inhibition, % at 10 µM; 2% of 360,000 active; in the data active means inhibition above about 50%
LMP1 NFkB inh: Epstein-Barr LMP1 NF-kappaB reporter inhibition. inhibition, % at 12.5 µM. LMP1-induced NF-kappaB luciferase reporter cells, luminescence. 0.69% of 350,000 active. AID 504558; in the data active means inhibition above about 41%; inconclusive means no clear call, values can overlap the other calls;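 further: 0% = neutral control wells and 100% = reference inhibitor control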
LGR2 antag: inhibitors of bursicon-induced Drosophila LGR2 receptor cAMP signaling. HEK293 LGR2, CRE-luciferase, bursicon-stimulated, 4 h. 0.35% of 380,000 active. inhibition, % at 9.99 µM;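 active means drop in luminescence signal, shown as inhibition above about 50% in the replicate tests, limit read from the data, passing the limit was not always enough; inconclusive means probably only some replicates passing the limit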;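 further: agonist challenge used bursicon conditioned medium at about half maximal strength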
The depositor's hits bear a star.

Results for CCCNC(=O)N1[C@H](CO)[C@@H](c2ccccc2)C12CN(C(=O)C1CCCCC1)C2 ?
EWS-Fli inh: 2; PAX8 inh HTS: -11; LGR2 antag: 3

How did COc1cccc(S(=O)(=O)Nc2ccc3c(c2)[C@H]2C[C@H](CC(=O)NCc4ccccc4F)O[C@H](CO)[C@H]2O3)c1 do in these assays?
EWS-Fli inh: -11; PAX8 inh HTS: 97*; LGR2 antag: -4

What do the screens show for `CCC(=O)NC[C@@H]1[C@@H](c2ccccc2)[C@@H](CO)N1C(=O)C1CCC1`?
EWS-Fli inh: -4; PAX8 inh HTS: -4; LGR2 antag: -11

What do the screens show for `COc1ccc(-c2csc(N3N=C(C)C(C)C3=O)n2)cc1` (stereo not given)?
TROY NFkB inh: -57; EWS-Fli inh: -22; PAX8 inh HTS: -69; TWEAK-Fn14 inh: -4; LMP1 NFkB inh: -10; LGR2 antag: -17

Results for CC1CCN(C(=O)/C(=C\c2ccco2)NC(=O)c2ccccc2)CC1 ?
TROY NFkB inh: 2; EWS-Fli inh: 1; PAX8 inh HTS: 15; TWEAK-Fn14 inh: 2; LMP1 NFkB inh: -5; LGR2 antag: 12

What do the screens show for `C[C@@H]1CCCCO[C@@H](CN(C)C(=O)NC2CCCCC2)[C@@H](C)CN([C@@H](C)CO)C(=O)c2cc(NC(=O)Nc3ccc(F)cc3)ccc2O1`?
EWS-Fli inh: -15; PAX8 inh HTS: 7; LGR2 antag: 16

What do the screens show for `CCCCN1CC(COCc2ccccc2)Oc2cccc(OCCN3C(=O)[C@@H]4[C@H](C3=O)C3C=C[C@H]4C3)c2S1(=O)=O` (stereo not given in full)?
TROY NFkB inh: 18; EWS-Fli inh: 20; PAX8 inh HTS: 85*; TWEAK-Fn14 inh: 42; LMP1 NFkB inh: 10

Results for CC(=O)C1=C(O)C(=O)N(CCc2ccccc2)C1c1ccccc1[N+](=O)[O-] (stereo not given) ?
TROY NFkB inh: -2; EWS-Fli inh: 13; PAX8 inh HTS: 122*; TWEAK-Fn14 inh: 11; LMP1 NFkB inh: -3; LGR2 antag: -6

How did COc1cccc(NC(=O)N[C@@H]2C=C[C@@H](CC(=O)NCc3ccccn3)O[C@@H]2CO)c1 do in these assays?
EWS-Fli inh: 0; PAX8 inh HTS: 4; LGR2 antag: 22

How did CC(=O)O[C@@H]1[C@H]2[C@@H](C[C@@H](C)[C@@H]3C=CC(=O)[C@@]13C)OC(=O)[C@@H]2C do in these assays?
TROY NFkB inh: -8; EWS-Fli inh: -6; PAX8 inh HTS: -14; TWEAK-Fn14 inh: 9; LMP1 NFkB inh: 5; LGR2 antag: 5

How did CCOc1ccc2nc(NC(=O)c3ccc(OC)c(S(=O)(=O)N4CCOCC4)c3)sc2c1 do in these assays?
TROY NFkB inh: 53*; PAX8 inh HTS: 33; TWEAK-Fn14 inh: 44; LMP1 NFkB inh: -1

What do the screens show for `CN(C)CC(=O)N[C@@H]1CC[C@@H](CCn2cc(CN(C)C)nn2)O[C@H]1CO`?
EWS-Fli inh: -3; PAX8 inh HTS: -13; LGR2 antag: 4

Results for Cc1ccc(C(=O)c2cccc(N)c2)cc1C ?
TROY NFkB inh: 32; EWS-Fli inh: inconclusive; PAX8 inh HTS: 1; TWEAK-Fn14 inh: 52*; LMP1 NFkB inh: 28; LGR2 antag: -24

What do the screens show for `CC(=O)c1c(C)[nH]c(C(=O)Nc2ccc(C)c(S(=O)(=O)Nc3ccc(C)cc3C)c2)c1C`?
TROY NFkB inh: 58*; EWS-Fli inh: 10; PAX8 inh HTS: 31; TWEAK-Fn14 inh: 47; LMP1 NFkB inh: 5; LGR2 antag: 9

How did COc1ccc(-c2csc(NC(=S)NC(=O)/C=C/c3ccc(C(C)C)cc3)n2)cc1OC do in these assays?
TROY NFkB inh: 70*; PAX8 inh HTS: -18; TWEAK-Fn14 inh: 66*; LMP1 NFkB inh: 26; LGR2 antag: 10

How did CNC(=O)C[C@H]1CC[C@H]2[C@H](COc3ccc(NC(=O)C4CC4)cc3C(=O)N2C)O1 do in these assays?
EWS-Fli inh: -9; PAX8 inh HTS: -18; LGR2 antag: 7

How did Cc1nnc(N(CCC#N)CCC#N)s1 do in these assays?
TWEAK-Fn14 inh: 85*; LMP1 NFkB inh: 4

How did O=C(Cc1ccncc1)Nc1ccc2c(c1)[C@@H]1C[C@H](CC(=O)NC3CCCCC3)O[C@@H](CO)[C@@H]1O2 do in these assays?
EWS-Fli inh: 21; PAX8 inh HTS: 3; LGR2 antag: -15

Results for COc1ccc(CN(C)C[C@H]2OCCCC[C@@H](C)Oc3ccc(NC(=O)Nc4ccc(C(F)(F)F)cc4)cc3C(=O)N([C@@H](C)CO)C[C@H]2C)cc1 ?
EWS-Fli inh: 69*; PAX8 inh HTS: inconclusive

How did COc1ccc(S(=O)(=O)Nc2ccc3c(c2)CC(=O)N([C@H](C)CO)C[C@@H](C)[C@H](CN(C)C(=O)NC2CCCCC2)O3)cc1 do in these assays?
EWS-Fli inh: 3; PAX8 inh HTS: -13; LGR2 antag: -3

Screens from PubChem BioAssay.
